The results in this text go back to article PMC5540273 (PLoS ONE, 2017).

Among the test systems are DDR1; DDR2; DMPK; DYRK1A.
What all share (conditions): concentration: 1 μM, replicates: in singlicate; n = 1
The subject of the next experiment is T1, DCAMKL2.
T1 construct: gene DCLK2

The test system of another experiment is T2, DCAMKL3.
T2 construct: gene DCLK3

A further experiment relates to T3, DLK.
T3 construct: gene MAP3K12

In the next experiment the test system is T4, DMPK2.
T4 construct: gene CDC42BPG

In the next experiment the test system is T5, DRAK1.
T5 construct: gene STK17A

In a further experiment the test system is T6, DRAK2.
T6 construct: gene STK17B
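Note: KINOMEscan kinase panel screen.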

Regarding `COc1cccc(NC(=O)NCCNc2ccnc(Nc3ccc(F)cc3)n2)c1` [GSK1379879], the “%Inh” value with DCAMKL2 was found to be 0%; in the experiment on DCAMKL3, 0%; with DDR1, 7%; in the experiment with DDR2, 1%; in the experiment on DLK, 21%; with DMPK2, 0%. The “%Inh” value with DMPK amounted to 0%; in the experiment on DRAK1, 0%; in the experiment on DRAK2, 31%; with DYRK1A, 10%.
Turning to `Cc1cccc(Nc2nc(N[C@H]3CCCC[C@H]3N)ncc2C(N)=O)c1.Cl` [GSK986310], the “%Inh” value is 3% in the experiment with DCAMKL2; 35% in the experiment on DCAMKL3; 6% in the experiment with DDR1; 0% in the experiment on DDR2; 19% with DLK; 21% in the experiment on DMPK2. Also, the “%Inh” value in the experiment with DMPK is listed as 59%; with DRAK1, 4%; with DRAK2, 18%; in the experiment with DYRK1A, 26%.
With `Nc1ncnc2scc(-c3ccc(NC(=O)Cc4cc(F)ccc4F)cc3)c12.O=C(O)C(F)(F)F` [SB-731254-M], the “%Inh” value is recorded as 11% in the experiment with DCAMKL2; 16% in the experiment with DCAMKL3; 58% in the experiment with DDR1; 24% with DDR2; 0% in the experiment with DLK; 23% in the experiment on DMPK2. Also, the “%Inh” value turned out to be 6% in the experiment on DMPK, 3% in the experiment with DRAK1, 10% in the experiment with DRAK2 and 12% in the experiment with DYRK1A.
With `CN(c1ccc(NC(=O)N2CCN(CCCN3CCOCC3)CC2)cc1)c1ccnc(Nc2ccc(CS(C)(=O)=O)cc2)n1.Cl` [GW830899], the “%Inh” value with DCAMKL2 was determined as 0%; in the experiment on DCAMKL3, 5%; in the experiment on DDR1, 36%; in the experiment on DDR2 it was 54%; with DLK it was 24%; in the experiment on DMPK2 it was 0%. The “%Inh” value in the experiment on DMPK is given as 0%; with DRAK1, 0%; in the experiment with DRAK2 it was 13%; with DYRK1A, 0%.
Consider `CCOc1nccc(-c2c(-c3ccc(F)cc3)ncn2C2CCNCC2)n1` [SB-249175], for which the “%Inh” value in the experiment with DCAMKL2 turned out to be 24%; in the experiment on DCAMKL3 it was 10%; in the experiment on DDR1, 0%; in the experiment on DDR2 it was 7%; in the experiment with DLK, 0%; in the experiment with DMPK2 it was 75%. Besides, the “%Inh” value in the experiment on DMPK was found to be 15%; with DRAK1 it was 0%; with DRAK2 it was 0%; in the experiment with DYRK1A, 1%.
On to `O=C(Nc1n[nH]c2cc(-c3cccs3)ccc12)C1CC1` [SB-731284], for which the “%Inh” value is 3% in the experiment with DCAMKL2; 0% in the experiment with DCAMKL3; 10% in the experiment with DDR1; 23% with DDR2; 26% in the experiment with DLK; 0% with DMPK2. Moreover, the “%Inh” value in the experiment on DMPK is given as 0%; in the experiment with DRAK1, 14%; in the experiment with DRAK2, 12%; in the experiment on DYRK1A, 15%.
Take `CSc1ccc(NC2=C(c3ccc(Cl)cc3)C(=O)NC2=O)cc1` [SB-317658]: the “%Inh” value in the experiment with DCAMKL2 came to 2%; in the experiment on DCAMKL3 it was 12%; in the experiment with DDR1, 0%; with DDR2, 5%; in the experiment on DLK, 0%; with DMPK2 it was 10%. For the same compound, the “%Inh” value in the experiment on DMPK is reported as 8%; in the experiment with DRAK1, 12%; in the experiment with DRAK2, 0%; in the experiment on DYRK1A, 1%.
For the compound `O=C(Nc1c(F)cccc1F)c1cc(C(=O)c2ccccc2F)c[nH]1` [GSK1326180], the “%Inh” value with DCAMKL2 came out at 0%; with DCAMKL3, 36%; with DDR1, 0%; with DDR2, 13%; in the experiment on DLK, 14%; in the experiment on DMPK2 it was 0%. Further, the “%Inh” value came to 0% in the experiment with DMPK, 10% with DRAK1, 0% with DRAK2 and 2% with DYRK1A.
Turning to `Cc1ccc(O)cc1Nc1ccnc2ccc(C(C)(C)C)cc12` [GW856805], the “%Inh” value was 18% in the experiment with DCAMKL2; 0% in the experiment on DCAMKL3; 40% in the experiment on DDR1; 60% with DDR2; 0% in the experiment on DLK; 5% in the experiment on DMPK2. In addition, the “%Inh” value with DMPK came out at 3%; with DRAK1, 12%; in the experiment with DRAK2 it was 0%; in the experiment on DYRK1A, 0%.
